Screening results from PubChem BioAssay.
Most compounds without a hit are left out; they make up all but 1.2% or so of the library.
RGS7-Gao: RGS7-Galphao binding modulators, primary screen, biochemical, multiplexed bead flow cytometry; AID 1439, 2008; Guanine nucleotide-binding protein G(o) subunit alpha (Homo sapiens), P09471; 0.35% of 220,000 active; actives lie on both sides; binding response (% of control), % at 10 µM; in the data active = binding response below about 49% or above about 150%; inconclusive = no clear call, values can overlap the other calls; inactive = in between;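 also: fluorescent Galphao held in activated GDP-AlF4 state binding bead-coupled RGS7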
Target sequence (P09471 whole entry, looked up): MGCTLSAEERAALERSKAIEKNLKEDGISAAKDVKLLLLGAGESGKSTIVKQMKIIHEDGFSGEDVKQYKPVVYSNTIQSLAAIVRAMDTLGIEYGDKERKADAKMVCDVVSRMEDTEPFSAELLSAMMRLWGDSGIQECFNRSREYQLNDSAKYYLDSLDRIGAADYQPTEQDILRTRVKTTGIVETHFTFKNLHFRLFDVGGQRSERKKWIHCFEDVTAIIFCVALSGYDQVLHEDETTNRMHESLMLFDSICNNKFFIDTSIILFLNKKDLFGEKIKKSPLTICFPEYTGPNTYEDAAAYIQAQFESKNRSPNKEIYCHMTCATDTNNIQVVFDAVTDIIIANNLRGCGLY
GSH fluor: compound fluorescence on glutathione beads, profiling panel, artefact control, biophysical, 488/530 nm, flow cytometry; GSH beads flow cytometry, compound fluorescence 488/530 nm; active compounds read high; fluorescence (KMESF) at 10 µM; 0.25% of 190,000 active; AID 1776, 2009; in the data active = fluorescence above about 89;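 also: glutathione beads carrying GST-tagged Bcl family fusion proteins plus one bare bead set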
RGS4-Gao reg: modulators of RGS4 binding to Galphao, primary screen, biochemical, multiplexed bead flow cytometry | Guanine nucleotide-binding protein G(o) subunit alpha (Homo sapiens), P09471 | 0.33% of 220,000 active | binding response (% of control), % at 10 µM | actives lie on both sides; in the data active = binding response below about 49% or above about 150%; inactive = in between;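 also: fluorescent Galphao activated with aluminum fluoride binding bead-coupled RGS4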
RGS16-Gao HTS: modulators of RGS16 binding to Galphao, primary screen, biochemical, human proteins, multiplexed bead flow cytometry | Regulator of G-protein signaling 16 (Homo sapiens) + Guanine nucleotide-binding protein … | bead-based flow cytometry RGS16-Galphao binding, fluorescence; actives lie on both sides | binding response (% of control), % at 10 µM | 0.38% of 220,000 active;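 also: Galphao activated by GDP with aluminum fluoride before binding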
RGS8-Gao reg: RGS8-Galphao binding modulators, primary screen, biochemical, multiplexed bead flow cytometry. 0.34% of 220,000 active. Guanine nucleotide-binding protein G(o) subunit alpha (Homo sapiens), P09471. response (percent of control binding), % at 10 µM. actives lie on both sides; in the data active = response below about 60% or above about 140%; inactive = in between;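 also: Galphao activated as the GDP aluminium fluoride complex binding bead-coupled RGS8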
Avidin fluor: green autofluorescence of compounds with avidin beads – biophysical, 488/530 nm, flow cytometry, artefact control, profiling panel; compound fluorescence 488/530 nm; active compounds read high; fluorescence (KMESF) at 10 µM; 0.38% of 220,000 active; AID 1775, 2009; in the data active = fluorescence above about 47
RGS-Gao: modulators of RGS–Galpha-o binding, primary screen, biochemical, multiplexed beads, flow cytometry, RGS4/7/8/16/19; 99% of 1,600 active; shares compounds with RGS16-Gao HTS; RGS4–Galpha-o binding response, % at 10 µM; multiplexed bead flow cytometry;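 also: fluorescently labeled Galpha-o bound to GDP with aluminium fluoride binding biotinylated RGS beads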
Biotin-avidin: disruption of biotin probe capture by avidin, counter-screen for RGS protein interaction modulators, biochemical, flow cytometry, bead-based | shares compounds with RGS16-Gao HTS | streptavidin beads, fluorescein-biotin binding | inhibition, % at 10 µM | 1,700 tested, under 10 active;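 active = inhibition above 50%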;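 also: median green fluorescence of gated singlet beads compared with DMSO control wells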
RGS8-Gao single: RGS8-Galphao binding modulators, confirmation, biochemical, multiplexed bead flow cytometry, single concentration. 3% of 1,700 active. binding response (% of control), % at 10 µM. AID 1836, 2009. bead-based flow cytometry RGS8-Galphao binding, fluorescence; actives lie on both sides. shares compounds with RGS16-Gao HTS; in the data active = binding response below about 72% or above about 130%; inactive = in between;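 also: Galphao activated as GDP AlF4 complex before binding bead RGS8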
RGS7-Gao confirm: RGS7-Galphao binding modulators, confirmation, biochemical, multiplexed bead flow cytometry, single concentration. shares compounds with RGS16-Gao HTS. bead-based flow cytometry RGS7-Galphao binding; actives lie on both sides. response (percent of control binding), % at 10 µM. 7.8% of 1,700 active. AID 1837, 2009; in the data active = response below about 75% or above about 130%; inactive = in between;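 also: fluorescent Galphao activated with GDP and aluminum fluoride binding bead-coupled RGS7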
RGS16-Gao single: modulators of RGS16-Galphao protein binding, confirmation, biochemical, single concentration, multiplexed bead flow cytometry | shares compounds with RGS16-Gao HTS | bead-based flow cytometry; actives lie on both sides | response (% of control binding), % at 10 µM | 4% of 1,700 active | AID 1838, 2009; in the data active = response below about 74% or above about 130%; inactive = in between;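 also: Galphao activated as the GDP aluminium fluoride complex binding bead-coupled RGS16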
RGS4-Gao confirm: modulators of RGS4-Galphao protein binding, confirmation, biochemical, single concentration, multiplexed bead flow cytometry | binding response (% of control), % at 10 µM | 4% of 1,700 active | actives lie on both sides | shares compounds with RGS16-Gao HTS; in the data active = binding response below about 74% or above about 130%; inactive = in between
RGS19-Gao conf: regulators of RGS19-Galphao binding, confirmation, biochemical, single point, multiplexed bead flow cytometry; shares compounds with RGS16-Gao HTS; bead-based flow cytometry RGS19-Galphao binding; actives lie on both sides; response (percent of control binding), % at 10 µM; 5% of 1,700 active; in the data active = response below about 50% or above about 160%; inactive = in between
Target sequence (P09471 whole entry, looked up): as above
Target sequence (P49795 whole entry, looked up): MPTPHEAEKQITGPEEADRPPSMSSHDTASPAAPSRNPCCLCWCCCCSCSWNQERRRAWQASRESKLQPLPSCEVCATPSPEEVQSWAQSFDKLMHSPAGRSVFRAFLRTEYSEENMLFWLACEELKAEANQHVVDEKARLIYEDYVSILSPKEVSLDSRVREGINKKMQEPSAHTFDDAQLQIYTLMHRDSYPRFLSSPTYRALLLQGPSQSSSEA
Each line names hits and unclear results; the compound was inactive in the other large screens (follow-up assays come after a bar, where shown); [ ] = another dose, or the depositor's remark. Unless noted, no rule for the calls is given here.

N=C1S/C(=C\c2cccc3ccccc23)C(=O)N1c1ccc(F)cc1	none
CCc1ccc2c(c1)c(N=NC1=NC(=O)CS1)c(O)n2C	none
CCCCCC(=O)N/N=C(\C)c1ccc(NC(=O)c2ccco2)cc1	none
Cc1c(N2C(=O)CSC2c2ccc([N+](=O)[O-])cc2)c(=O)n(-c2ccccc2)n1C (stereo unspecified)	RGS7-Gao inconclusive, RGS4-Gao reg 164[activator] (no result: GSH fluor) | Biotin-avidin inactive | RGS8-Gao single inactive | RGS7-Gao confirm inactive | RGS16-Gao single inactive | RGS4-Gao confirm inactive | RGS19-Gao conf inactive
CC(C(=O)Nc1ccc([N+](=O)[O-])cc1)N1CCN(C/C=C/c2ccccc2)CC1 (stereo unspecified)	none
CC(C)n1c(NCCO)nc2ccccc21	RGS7-Gao 37.3, RGS4-Gao reg 49.4, RGS8-Gao reg 56.8 | Biotin-avidin inactive | RGS8-Gao single inactive | RGS7-Gao confirm inactive | RGS16-Gao single inactive | RGS4-Gao confirm inactive | RGS19-Gao conf inactive
NC(=O)c1ccsc1NC(=O)COC(=O)C1CC2CCCC(C1)C2=O (stereo unspecified)	RGS7-Gao inconclusive (no result: GSH fluor)
Cc1cc(OCc2nc3ccccc3s2)ccc1N	RGS7-Gao inconclusive (no result: GSH fluor)
COc1ccc(C(=O)Nc2ccccc2C(=O)N(Cc2ccco2)C(C(N)=O)C(C)C)cc1 (stereo unspecified)	RGS4-Gao reg 225[activator], RGS8-Gao reg 144[activator], Avidin fluor 104 | Biotin-avidin inactive | RGS8-Gao single inactive | RGS7-Gao confirm inactive | RGS16-Gao single inactive | RGS4-Gao confirm inactive | RGS19-Gao conf inactive
CCc1nnc(NC(=O)c2cccc(S(=O)(=O)N3CCc4ccccc43)c2)s1	RGS7-Gao 23, RGS4-Gao reg 28, RGS16-Gao HTS 3.0, RGS8-Gao reg 19 | Biotin-avidin inactive | RGS8-Gao single inactive | RGS7-Gao confirm inactive | RGS16-Gao single inactive | RGS4-Gao confirm inactive | RGS19-Gao conf inactive
CN(CC(=O)N1CCN(c2ncccn2)CC1)S(=O)(=O)c1ccc(Cl)cc1	none
CC(=O)N(O)CCCCCNC(=O)CCC(=O)N(O)CCCCCNC(=O)CCC(=O)N(O)CCCCCN	RGS8-Gao reg 51 | RGS-Gao 61 | Biotin-avidin inactive | RGS8-Gao single 53 | RGS7-Gao confirm 58 | RGS16-Gao single 42 | RGS4-Gao confirm 57 | RGS19-Gao conf inactive
O=C(Nc1ccc(F)cc1)Nc1ccc(NC(=O)c2ccccc2O)cc1	RGS7-Gao inconclusive (no result: GSH fluor)
C=CCn1c(Cc2c[nH]c3ccccc23)n[nH]c1=S	none
Cc1cc([N+](=O)[O-])nn1CC(=O)NCCCn1ccnc1	RGS7-Gao 269[activator], Avidin fluor 103 | RGS-Gao 147 | Biotin-avidin inactive | RGS8-Gao single inactive | RGS7-Gao confirm inactive | RGS16-Gao single inactive | RGS4-Gao confirm inactive | RGS19-Gao conf inactive
Cc1ccc(NC(=S)N2CCOCC2)c(C)c1	none
COc1ccccc1OCc1nc(C#N)c(N2CCCC2)o1	RGS7-Gao 13, RGS4-Gao reg 22, RGS8-Gao reg 16 | Biotin-avidin inactive | RGS8-Gao single inactive | RGS7-Gao confirm inactive | RGS16-Gao single inactive | RGS4-Gao confirm inactive | RGS19-Gao conf inactive
N#Cc1cc(C(=O)c2ccccc2O)cn(-c2nccs2)c1=O	RGS8-Gao reg 58 | RGS-Gao 57 | Biotin-avidin inactive | RGS8-Gao single inactive | RGS7-Gao confirm inactive | RGS16-Gao single inactive | RGS4-Gao confirm inactive | RGS19-Gao conf inactive
CCC1CCC2(CC1)NC(CO)(CO)CO2 (stereo unspecified)	RGS8-Gao reg 144.6[activator] | RGS-Gao 115.2 | Biotin-avidin inactive | RGS8-Gao single inactive | RGS7-Gao confirm inactive | RGS16-Gao single inactive | RGS4-Gao confirm inactive | RGS19-Gao conf inactive
CCCc1cc(C(=O)N2CCN(C(c3ccccc3)c3ccccc3)CC2)no1	none
O=C(CSc1nnc(Nc2ccccc2)s1)NCc1ccco1	none
CCOc1ccc(N(CC(=O)Nc2ccc(C)cc2)S(=O)(=O)c2c(C)[nH]c(=O)[nH]c2=O)cc1	RGS7-Gao inconclusive (no result: GSH fluor)
CSC1=NSC2=NC(=O)/C(=C/c3coc4ccccc4c3=O)C(=N)N12	RGS7-Gao 174[activator], Avidin fluor 94 | RGS-Gao 150
CCOC(=O)c1oc2nc(CC(C)C)c3c(c2c1N)CCCC3	RGS7-Gao inconclusive (no result: GSH fluor)
COc1ccc(-c2nc3ccccc3c(=O)n2CCOc2ccccc2C)cc1	none
CC(=O)Nc1nonc1-c1nc2ccccc2n1CCC#N	none
CCOC(=O)NNC(=O)C1CCC(C)CC1 (stereo unspecified)	none
CCOC(=O)Cn1nc(C)c(NC(=O)COc2ccc([N+](=O)[O-])c(C)c2)c1C	none
CCOc1ccc(CC(=O)NNC(=O)NC2CCCCC2)cc1	none
